In PubChem BioAssay AID1159580 (chemical genetic matrix, 2015):
About 2,000 (36%) of roughly 5,500 compounds were called active. Roughly 18% stayed inconclusive and do not appear here. Rule as the data show it: active = normalized growth mostly below about 0.91 (no sharp cut-off); inconclusive = no clear call, values can overlap the other calls; inactive = mostly above about 0.92. This is one part of the list.

Test: chemical genetic growth profiling, strain panel (AID 1159580);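 also: tested at 20 µM; growth read once vehicle control cultures reached saturation at 30 °C; 1 = growth at the plate median or of vehicle wells; lower values mean less growth of the strain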
Settings: growth OD

Measured: normalized growth

O=c1oc2ccccc2c(O)c1Cc1c(O)c2ccccc2oc1=O
inactive: S. cerevisiae deletion strains, locus YJR066W, strain TOR1, hits give low values 0.859 | S. cerevisiae deletion strains, locus YKL009W, strain mrt4, hits give low values 0.944 | S. cerevisiae deletion strains, locus YKL068W, hits give low values 0.959 | S. cerevisiae deletion strains, locus YKL160W, strain elf1, hits give low values 1.01 | S. cerevisiae deletion strains, locus YKR001C, strain vps1, hits give low values 0.962 | S. cerevisiae deletion strains, locus YKR026C, strain gcn3, hits give low values 1.02 | S. cerevisiae deletion strains, locus YKR091W, strain srl3, hits give low values 0.999 | S. cerevisiae deletion strains, locus YLL001W, strain dnm1, hits give low values 1.03 | S. cerevisiae deletion strains, locus YLL026W, hits give low values 0.996 | S. cerevisiae deletion strains, locus YLL041C, strain sdh2, hits give low values 0.987 | S. cerevisiae deletion strains, locus YLR027C, strain aat2, hits give low values 0.992 | S. cerevisiae deletion strains, locus YLR039C, strain RIC1, hits give low values 1.01 | S. cerevisiae deletion strains, locus YLR058C, strain SHM2, hits give low values 1 | S. cerevisiae deletion strains, locus YLR102C, strain apc9, hits give low values 0.964 | S. cerevisiae deletion strains, locus YLR113W, strain HOG1, hits give low values 0.965 | S. cerevisiae deletion strains, locus YLR221C, strain rsa3, hits give low values 0.994 | S. cerevisiae deletion strains, locus YLR258W, strain gsy2, hits give low values 1 | S. cerevisiae deletion strains, locus YLR262C, strain YPT6 (second series), hits give low values 0.975 | S. cerevisiae deletion strains, locus YLR262C, strain YPT6, hits give low values 1.01 | S. cerevisiae deletion strains, locus YLR268W, strain sec22, hits give low values 1 | S. cerevisiae deletion strains, locus YLR320W, strain mms22, hits give low values 0.989 | S. cerevisiae deletion strains, locus YLR330W, strain CHS5, hits give low values 0.993 | S. cerevisiae deletion strains, locus YLR342W, strain FKS1 (second series), hits give low values 1.03 | S. cerevisiae deletion strains, locus YLR342W, strain FKS1, hits give low values 1 | S. cerevisiae deletion strains, locus YLR357W, strain rsc2, hits give low values 1.01 | S. cerevisiae deletion strains, locus YLR370C, strain arc18, hits give low values 1 | S. cerevisiae deletion strains, locus YLR371W, strain rom2, hits give low values 0.968 | S. cerevisiae deletion strains, locus YLR384C, strain iki3, hits give low values 1 | S. cerevisiae deletion strains, locus YLR418C, strain cdc73, hits give low values 0.948 | S. cerevisiae deletion strains, locus YML016C, strain PPZ1, hits give low values 1 | S. cerevisiae deletion strains, locus YML032C, strain rad52, hits give low values 0.986 | S. cerevisiae deletion strains, locus YML120C, strain ndi1, hits give low values 1.02 | S. cerevisiae deletion strains, locus YML124C, strain tub3, hits give low values 0.961 | S. cerevisiae deletion strains, locus YMR058W, strain fet3, hits give low values 1 | S. cerevisiae deletion strains, locus YMR078C, strain ctf18, hits give low values 0.958 | S. cerevisiae deletion strains, locus YMR125W, strain sto1, hits give low values 1.02 | S. cerevisiae deletion strains, locus YMR129W, hits give low values 1.01 | S. cerevisiae deletion strains, locus YMR205C, strain PFK2, hits give low values 1 | S. cerevisiae deletion strains, locus YMR223W, strain ubp8, hits give low values 0.953 | S. cerevisiae deletion strains, locus YMR231W, strain pep5, hits give low values 1 | S. cerevisiae deletion strains, locus YMR307W, strain GAS1, hits give low values 0.947 | S. cerevisiae deletion strains, locus YNL067W, strain RPL9B, hits give low values 0.987 | S. cerevisiae deletion strains, locus YNL071W, strain lat1, hits give low values 1.02 | S. cerevisiae deletion strains, locus YNL128W, strain TEP1, hits give low values 0.998 | S. cerevisiae deletion strains, locus YNL153C, strain GIM3, hits give low values 1 | S. cerevisiae deletion strains, locus YNL183C, strain NPR1, hits give low values 0.949 | S. cerevisiae deletion strains, locus YNL209W, strain ssb2, hits give low values 0.999 | S. cerevisiae deletion strains, locus YNL233W, strain BNI4, hits give low values 1 | S. cerevisiae deletion strains, locus YNL248C, strain rpa49, hits give low values 1.05 | S. cerevisiae deletion strains, locus YNL250W, strain rad50, hits give low values 0.958 | S. cerevisiae deletion strains, locus YNL271C, strain bni1, hits give low values 0.942 | S. cerevisiae deletion strains, locus YNL298W, strain CLA4, hits give low values 0.932 | S. cerevisiae deletion strains, locus YNL307C, strain MCK1, hits give low values 0.973 | S. cerevisiae deletion strains, locus YNL322C, strain KRE1 (second series), hits give low values 0.98 | S. cerevisiae deletion strains, locus YNL322C, strain KRE1, hits give low values 0.987 | S. cerevisiae deletion strains, locus YNR049C, strain mso1, hits give low values 0.996 | S. cerevisiae deletion strains, locus YNR052C, strain pop2, hits give low values 0.97 | S. cerevisiae deletion strains, locus YOL012C, strain htz1 1.21 | S. cerevisiae deletion strains, locus YOL147C, strain pex11, hits give low values 0.961 | S. cerevisiae deletion strains, locus YOR001W, strain rrp6, hits give low values 0.997 | S. cerevisiae deletion strains, locus YOR061W, strain CKA2, hits give low values 1 | S. cerevisiae deletion strains, locus YOR069W, strain VPS5, hits give low values 0.99 | S. cerevisiae deletion strains, locus YOR070C, strain gyp1, hits give low values 1 | S. cerevisiae deletion strains, locus YOR080W, strain dia2, hits give low values 1 | S. cerevisiae deletion strains, locus YOR083W, strain WHI5, hits give low values 0.968 | S. cerevisiae deletion strains, locus YOR106W, strain vam3, hits give low values 1.04 | S. cerevisiae deletion strains, locus YOR136W, strain idh2, hits give low values 0.988 | S. cerevisiae deletion strains, locus YOR144C, strain elg1, hits give low values 0.968 | S. cerevisiae deletion strains, locus YOR184W, strain ser1, hits give low values 0.978 | S. cerevisiae deletion strains, locus YOR231W, strain MKK1, hits give low values 0.954 | S. cerevisiae deletion strains, locus YOR265W, strain rbl2, hits give low values 1 | S. cerevisiae deletion strains, locus YOR270C, strain vph1, hits give low values 1.06 | S. cerevisiae deletion strains, locus YOR290C, strain snf2, hits give low values 1.01 | S. cerevisiae deletion strains, locus YOR316C, strain cot1, hits give low values 0.968 | S. cerevisiae deletion strains, locus YPL051W, strain arl3, hits give low values 1 | S. cerevisiae deletion strains, locus YPL078C, strain atp4, hits give low values 1.02 | S. cerevisiae deletion strains, locus YPL106C, strain sse1, hits give low values 0.952 | S. cerevisiae deletion strains, locus YPL240C, strain hsp82, hits give low values 0.997 | S. cerevisiae deletion strains, locus YPL241C, strain CIN2, hits give low values 0.987 | S. cerevisiae deletion strains, locus YPL256C, strain CLN2, hits give low values 0.914 | S. cerevisiae deletion strains, locus YPR119W, strain clb2, hits give low values 0.966 | S. cerevisiae deletion strains, locus YPR141C, strain kar3, hits give low values 0.948 | S. cerevisiae deletion strains, locus YPR163C, strain tif3, hits give low values 0.958 | S. cerevisiae deletion strains, locus YPR167C, strain met16, hits give low values 0.958 | S. cerevisiae deletion strains, strain wtn01, hits give low values 0.978 | S. cerevisiae strains, strain wild type, hits give low values 0.998
active: S. cerevisiae deletion strains, locus YKL085W, strain MDH1 (second series), hits give low values 0.923 | S. cerevisiae deletion strains, locus YKL085W, strain MDH1, hits give low values 0.923
